Measurements: PubChem BioAssay (EPA / NIEHS)
Inconclusive results are not listed. The source made the active and inactive calls. Rule for the calls, unless noted: active = hit-call score of the fitted dose curve at least 0.9, where 1 is the maximum; inactive = score below 0.9.

How the values were obtained:
[1] = biological target: Myc proto-oncogene protein (Homo sapiens) (UniProt P01106); assay: ATG_Myc_CIS: Attagene CIS-FACTORIAL HepG2 Assay for human Myelocytomatosis (Myc) Proto-Oncogene Transcription Factor (AID 2282990); conditions: HepG2, Attagene cis-reporter transcription factor activity; actives raise or lower the signal
Chain of Myc proto-oncogene protein (Homo sapiens) (P01106 whole entry, looked up, the tested form may be a part): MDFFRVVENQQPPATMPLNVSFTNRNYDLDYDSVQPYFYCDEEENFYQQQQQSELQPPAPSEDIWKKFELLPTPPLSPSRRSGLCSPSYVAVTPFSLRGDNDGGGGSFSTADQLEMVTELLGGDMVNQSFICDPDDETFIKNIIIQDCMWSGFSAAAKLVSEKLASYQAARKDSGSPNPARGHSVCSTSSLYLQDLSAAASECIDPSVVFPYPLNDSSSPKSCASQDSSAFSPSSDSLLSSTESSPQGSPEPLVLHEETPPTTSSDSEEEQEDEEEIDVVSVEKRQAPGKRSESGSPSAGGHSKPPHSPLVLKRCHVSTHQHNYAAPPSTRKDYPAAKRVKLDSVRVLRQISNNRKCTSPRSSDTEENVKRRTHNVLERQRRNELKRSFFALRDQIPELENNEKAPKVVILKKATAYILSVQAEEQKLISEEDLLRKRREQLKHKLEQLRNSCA
How it was run: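 After 24 h chemical treatment of HepG2 cells carrying multiplexed cis-regulated reporter constructs, reporter transcripts quantified by RT-PCR and capillary electrophoresis of fluorescent fragments. Gain or loss fitted against DMSO baseline.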

[2] = ATG_NF_kB_CIS: Attagene CIS-FACTORIAL HepG2 Assay for human Nuclear Factor Kappa B (NF-kB) (AID 2282991); conditions: HepG2 Attagene cis-factorial NF-kB reporter mRNA; actives raise or lower the signal
How it was run: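 HepG2 cells transfected with cis-promoter-driven reporter units, so endogenous transcription factor activity is measured. Reporter mRNA quantified 24 h after dosing by RT-PCR and capillary electrophoresis, with bidirectional fitting against DMSO.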

[3] = ATG_NRF2_ARE_CIS: Attagene CIS-FACTORIAL HepG2 Assay for human Nuclear Factor Erythroid 2 Related Factor 2 (NFR2) response to Antioxidant Response Elements (ARE) (AID 2282992); conditions: HepG2 Attagene ARE/NRF2 reporter, transcription factor activity; actives raise or lower the signal;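 for AC50: reporter mRNA level measured by RT-PCR and capillary electrophoresis fluorescence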
How it was run: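 HepG2 cells transiently transfected with multiplexed cis-regulated reporter transcription units measure endogenous transcription factor activity. Reporter mRNA at 24 h is quantified by RT-PCR, fluorescent labelling and capillary electrophoresis, with bidirectional fitting relative to DMSO.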

[4] = ATG_Oct_MLP_CIS: Attagene CIS-FACTORIAL HepG2 Assay for human Octamer-Binding Transcription Factor (Oct) (AID 2282993); conditions: HepG2 Attagene cis-factorial Oct reporter, mRNA; actives raise or lower the signal
How it was run: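 HepG2 cells transiently transfected with cis-element-driven reporter transcription units (endogenous TF activity); 24 h compound exposure. Reporter mRNA quantified by RT-PCR, 6-FAM labelling, HpaI digestion and capillary electrophoresis; bidirectional fit versus DMSO baseline.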

[5] = biological target: human Peroxisome Proliferator-activated Receptor alpha (PPARa), PPARA (gene 5465) (UniProt Q07869); assay: ATG_PPARa_TRANS: Attagene TRANS-FACTORIAL HepG2 Assay for human Peroxisome Proliferator-activated Receptor alpha (PPARa) (AID 2283001; active = hit-call score of the fitted dose curve at least 0.9, where 1 is the maximum)
Chain of human Peroxisome Proliferator-activated Receptor alpha (PPARa), PPARA (gene 5465) (Q07869 whole entry, looked up, the tested form may be a part): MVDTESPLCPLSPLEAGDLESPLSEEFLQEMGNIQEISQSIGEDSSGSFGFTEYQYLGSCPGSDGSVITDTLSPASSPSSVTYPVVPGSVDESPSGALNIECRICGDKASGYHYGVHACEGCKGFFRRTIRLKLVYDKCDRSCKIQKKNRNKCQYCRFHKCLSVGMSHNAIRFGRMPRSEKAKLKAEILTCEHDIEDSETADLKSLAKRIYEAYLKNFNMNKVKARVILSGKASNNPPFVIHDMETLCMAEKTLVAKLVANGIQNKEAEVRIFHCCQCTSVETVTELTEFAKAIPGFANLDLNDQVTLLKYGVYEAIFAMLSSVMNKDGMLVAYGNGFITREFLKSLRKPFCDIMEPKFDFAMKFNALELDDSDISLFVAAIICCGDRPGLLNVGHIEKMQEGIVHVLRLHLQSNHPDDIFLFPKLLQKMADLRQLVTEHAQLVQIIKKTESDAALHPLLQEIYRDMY
How it was run: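 Read-out is fluorescence of reporter cDNA fragments resolved by capillary electrophoresis after RT-PCR. Human HepG2 liver cells carried transfected PPARa-Gal4 chimera and GAL4-UAS reporter units, treated 24 h; activity scored as increase over DMSO.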

[6] = biological target: human Retinoic Acid Receptor beta (RARb), RARB (gene 5915) (UniProt P10826); assay: ATG_RARb_TRANS: Attagene TRANS-FACTORIAL HepG2 Assay for human Retinoic Acid Receptor beta (AID 2283004; active = hit-call score of the fitted dose curve at least 0.9, where 1 is the maximum)
Chain of human Retinoic Acid Receptor beta (RARb), RARB (gene 5915) (P10826 whole entry, looked up, the tested form may be a part): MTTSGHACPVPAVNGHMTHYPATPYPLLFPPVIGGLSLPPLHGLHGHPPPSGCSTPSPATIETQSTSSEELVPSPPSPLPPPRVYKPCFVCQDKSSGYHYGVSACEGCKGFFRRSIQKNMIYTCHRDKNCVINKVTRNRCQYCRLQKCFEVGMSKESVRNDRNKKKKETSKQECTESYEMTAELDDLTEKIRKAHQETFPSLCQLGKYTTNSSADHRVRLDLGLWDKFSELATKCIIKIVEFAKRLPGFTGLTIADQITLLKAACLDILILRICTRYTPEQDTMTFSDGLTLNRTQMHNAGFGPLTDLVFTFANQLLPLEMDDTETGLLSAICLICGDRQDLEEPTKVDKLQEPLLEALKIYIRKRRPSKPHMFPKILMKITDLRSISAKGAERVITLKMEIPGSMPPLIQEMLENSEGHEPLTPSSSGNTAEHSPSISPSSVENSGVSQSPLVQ
How it was run: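 HepG2, transient MRTU transfection, NR–Gal4 chimera, 24 h treatment; RT-PCR plus CE fluorescence detection of reporter mRNA; gain of signal vs DMSO.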

[7] = biological target: Peroxisome proliferator-activated receptor gamma (Homo sapiens) (UniProt P37231); assay: ATG_PPARg_TRANS: Attagene TRANS-FACTORIAL HepG2 Assay for human Peroxisome Proliferator-activated Receptor-gamma (PPARg) (AID 2283007; active = hit-call score of the fitted dose curve at least 0.9, where 1 is the maximum)
Chain of Peroxisome proliferator-activated receptor gamma (Homo sapiens) (P37231 whole entry, looked up, the tested form may be a part): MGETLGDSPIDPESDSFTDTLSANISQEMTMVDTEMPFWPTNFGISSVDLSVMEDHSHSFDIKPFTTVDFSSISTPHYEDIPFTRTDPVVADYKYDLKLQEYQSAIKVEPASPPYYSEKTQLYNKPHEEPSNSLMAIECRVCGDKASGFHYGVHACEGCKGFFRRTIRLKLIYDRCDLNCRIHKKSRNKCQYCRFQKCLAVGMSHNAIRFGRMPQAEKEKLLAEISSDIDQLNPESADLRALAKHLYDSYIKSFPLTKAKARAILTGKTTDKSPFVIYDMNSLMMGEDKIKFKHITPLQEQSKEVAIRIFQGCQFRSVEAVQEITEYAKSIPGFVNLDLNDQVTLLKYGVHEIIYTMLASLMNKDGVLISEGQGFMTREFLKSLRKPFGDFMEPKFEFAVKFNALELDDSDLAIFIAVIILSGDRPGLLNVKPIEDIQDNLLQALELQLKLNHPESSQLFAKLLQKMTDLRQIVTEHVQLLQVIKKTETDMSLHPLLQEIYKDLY
How it was run: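 HepG2 cells are transiently transfected with GAL4-UAS reporter units driven by chimeric NR-Gal4 fusions and dosed for 24 h. Reporter mRNA is quantified by RT-PCR, 6-FAM labelling, HpaI digestion and capillary electrophoresis. Induction is scored against DMSO.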

[8] = biological target: Nuclear receptor subfamily 1 group I member 2 (Homo sapiens) (UniProt O75469); assay: ATG_PXR_TRANS: Attagene TRANS-FACTORIAL HepG2 Assay for human Pregnane X Receptor (PXR) (AID 2283008; active = hit-call score of the fitted dose curve at least 0.9, where 1 is the maximum)
Chain of Nuclear receptor subfamily 1 group I member 2 (Homo sapiens) (O75469 whole entry, looked up, the tested form may be a part): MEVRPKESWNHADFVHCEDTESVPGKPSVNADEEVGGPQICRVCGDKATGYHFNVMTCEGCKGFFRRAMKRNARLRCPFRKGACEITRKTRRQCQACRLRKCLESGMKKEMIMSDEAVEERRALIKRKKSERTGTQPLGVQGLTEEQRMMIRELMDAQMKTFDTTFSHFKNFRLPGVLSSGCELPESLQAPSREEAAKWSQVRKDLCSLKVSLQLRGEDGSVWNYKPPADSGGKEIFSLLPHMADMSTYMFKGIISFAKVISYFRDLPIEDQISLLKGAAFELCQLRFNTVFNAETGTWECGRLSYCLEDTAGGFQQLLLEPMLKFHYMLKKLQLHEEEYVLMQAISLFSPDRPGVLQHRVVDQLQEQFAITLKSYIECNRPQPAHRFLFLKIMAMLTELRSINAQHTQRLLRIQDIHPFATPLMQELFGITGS
How it was run: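 HepG2 cells transiently transfected with multiple reporter units, here a PXR-GAL4 chimera driving a GAL4-UAS reporter; 24 h compound exposure. Reporter mRNA measured by RT-PCR, FAM labelling and capillary electrophoresis; gain of signal fitted against DMSO baseline.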

[9] = biological target: human Retinoic Acid Receptor gamma (RARg), RARG (gene 5916) (UniProt P13631); assay: ATG_RARg_TRANS: Attagene TRANS-FACTORIAL HepG2 Assay for human Retinoic Acid Receptor gamma (RARg) (AID 2283009; active = hit-call score of the fitted dose curve at least 0.9, where 1 is the maximum)
Chain of human Retinoic Acid Receptor gamma (RARg), RARG (gene 5916) (P13631 whole entry, looked up, the tested form may be a part): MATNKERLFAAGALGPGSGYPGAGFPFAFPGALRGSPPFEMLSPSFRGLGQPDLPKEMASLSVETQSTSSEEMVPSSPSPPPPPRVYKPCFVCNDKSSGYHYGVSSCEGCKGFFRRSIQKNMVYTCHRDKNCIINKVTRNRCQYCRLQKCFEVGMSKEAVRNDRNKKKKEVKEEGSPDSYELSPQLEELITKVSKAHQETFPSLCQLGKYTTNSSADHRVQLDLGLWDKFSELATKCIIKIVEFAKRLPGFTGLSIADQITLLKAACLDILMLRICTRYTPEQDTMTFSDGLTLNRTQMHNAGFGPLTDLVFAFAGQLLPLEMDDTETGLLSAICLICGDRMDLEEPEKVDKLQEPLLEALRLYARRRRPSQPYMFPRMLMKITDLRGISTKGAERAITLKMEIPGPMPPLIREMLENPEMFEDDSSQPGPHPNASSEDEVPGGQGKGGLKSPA
How it was run: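 HepG2 transiently transfected with GAL4-UAS reporter units and chimeric NR-Gal4 constructs; 24 h compound exposure. Reporter mRNA quantified by RT-PCR, FAM labeling, HpaI digestion and capillary electrophoresis; gain-of-signal versus DMSO.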

[10] = biological target: human RAR-related Orphan Receptor beta (RORb), RORB (gene 6096) (UniProt Q92753); assay: ATG_RORb_TRANS: Attagene TRANS-FACTORIAL HepG2 Assay for human RAR-related Orphan Receptor beta (RORb) (AID 2283010; active = hit-call score of the fitted dose curve at least 0.9, where 1 is the maximum)
Chain of human RAR-related Orphan Receptor beta (RORb), RORB (gene 6096) (Q92753 whole entry, looked up, the tested form may be a part): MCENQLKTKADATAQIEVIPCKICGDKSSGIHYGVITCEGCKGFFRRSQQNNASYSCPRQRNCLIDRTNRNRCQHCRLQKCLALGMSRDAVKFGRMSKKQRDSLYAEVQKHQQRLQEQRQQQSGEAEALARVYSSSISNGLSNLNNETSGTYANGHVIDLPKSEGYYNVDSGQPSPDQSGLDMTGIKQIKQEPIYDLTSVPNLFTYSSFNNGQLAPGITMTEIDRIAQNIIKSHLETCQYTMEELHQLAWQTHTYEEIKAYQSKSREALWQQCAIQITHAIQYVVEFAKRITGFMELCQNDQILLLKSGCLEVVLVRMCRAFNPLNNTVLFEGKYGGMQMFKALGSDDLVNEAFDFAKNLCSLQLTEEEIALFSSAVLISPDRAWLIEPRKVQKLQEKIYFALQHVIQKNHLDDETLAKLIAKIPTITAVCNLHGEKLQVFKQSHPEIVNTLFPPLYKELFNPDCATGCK
How it was run: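 HepG2 cells transiently transfected with GAL4-UAS reporter units expressing chimeric NR-Gal4 protein; reporter mRNA measured 24 h after dosing by RT-PCR, 6-FAM labelling and capillary electrophoresis. Gain-of-signal fitted relative to DMSO baseline.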

[11] = biological target: Cellular tumor antigen p53 (Homo sapiens) (UniProt P04637); assay: ATG_p53_CIS: Attagene CIS-FACTORIAL HepG2 Assay for human p53 Transcription Factor (AID 2282994); conditions: HepG2 p53 cis-element reporter, Attagene mRNA; actives raise or lower the signal
Chain of Cellular tumor antigen p53 (Homo sapiens) (P04637 whole entry, looked up): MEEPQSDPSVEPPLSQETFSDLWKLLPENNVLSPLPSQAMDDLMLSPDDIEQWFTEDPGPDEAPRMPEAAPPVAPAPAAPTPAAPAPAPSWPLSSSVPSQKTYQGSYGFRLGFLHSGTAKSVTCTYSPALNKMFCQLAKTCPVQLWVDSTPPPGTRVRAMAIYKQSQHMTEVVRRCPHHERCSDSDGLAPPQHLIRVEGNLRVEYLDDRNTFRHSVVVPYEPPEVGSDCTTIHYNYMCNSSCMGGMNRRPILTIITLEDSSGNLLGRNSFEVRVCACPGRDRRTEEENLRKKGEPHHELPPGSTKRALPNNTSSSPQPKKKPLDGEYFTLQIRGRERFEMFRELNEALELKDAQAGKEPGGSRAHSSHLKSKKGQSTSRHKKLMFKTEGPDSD
How it was run: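 HepG2 cells transiently transfected with multiplexed cis-regulated reporter transcription units read endogenous TF activity. After 24 h compound exposure, reporter mRNA was quantified by RT-PCR, fluorescent labelling, HpaI digestion and capillary electrophoresis; bidirectional fits versus DMSO baseline.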

[12] = biological target: human Peroxisome Proliferator-activated Receptor delta (PPARd), PPARD (gene 5467) (UniProt Q03181); assay: ATG_PPARd_TRANS: Attagene TRANS-FACTORIAL HepG2 Assay for human Peroxisome Proliferator-activated Receptor delta (PPARd) (AID 2283002; active = hit-call score of the fitted dose curve at least 0.9, where 1 is the maximum)
Chain of human Peroxisome Proliferator-activated Receptor delta (PPARd), PPARD (gene 5467) (Q03181 whole entry, looked up, the tested form may be a part): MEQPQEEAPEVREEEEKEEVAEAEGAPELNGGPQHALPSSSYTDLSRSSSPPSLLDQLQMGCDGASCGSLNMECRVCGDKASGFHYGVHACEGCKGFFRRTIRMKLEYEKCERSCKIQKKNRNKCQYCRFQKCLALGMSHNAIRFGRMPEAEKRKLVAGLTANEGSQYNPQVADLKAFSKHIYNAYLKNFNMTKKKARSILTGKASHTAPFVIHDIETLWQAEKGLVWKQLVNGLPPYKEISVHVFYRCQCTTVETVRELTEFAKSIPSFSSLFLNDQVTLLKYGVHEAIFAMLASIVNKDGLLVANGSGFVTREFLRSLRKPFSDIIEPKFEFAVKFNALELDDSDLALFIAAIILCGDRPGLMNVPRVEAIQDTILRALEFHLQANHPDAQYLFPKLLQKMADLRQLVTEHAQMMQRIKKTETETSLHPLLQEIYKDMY
How it was run: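 Read-out is induced reporter mRNA, quantified by RT-PCR with fluorescent labelling and capillary electrophoresis after 24 h dosing. Cells are HepG2 transiently carrying multiple GAL4-UAS reporter units driven by exogenous NR-GAL4 chimeras; DMSO serves as baseline.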

[13] = biological target: human RAR-related Orphan Receptor gamma (RORg), RORC (gene 6097) (UniProt P51449); assay: ATG_RORg_TRANS: Attagene TRANS-FACTORIAL HepG2 Assay for human RAR-related Orphan Receptor gamma (RORg) (AID 2283011; active = hit-call score of the fitted dose curve at least 0.9, where 1 is the maximum)
Chain of human RAR-related Orphan Receptor gamma (RORg), RORC (gene 6097) (P51449 whole entry, looked up, the tested form may be a part): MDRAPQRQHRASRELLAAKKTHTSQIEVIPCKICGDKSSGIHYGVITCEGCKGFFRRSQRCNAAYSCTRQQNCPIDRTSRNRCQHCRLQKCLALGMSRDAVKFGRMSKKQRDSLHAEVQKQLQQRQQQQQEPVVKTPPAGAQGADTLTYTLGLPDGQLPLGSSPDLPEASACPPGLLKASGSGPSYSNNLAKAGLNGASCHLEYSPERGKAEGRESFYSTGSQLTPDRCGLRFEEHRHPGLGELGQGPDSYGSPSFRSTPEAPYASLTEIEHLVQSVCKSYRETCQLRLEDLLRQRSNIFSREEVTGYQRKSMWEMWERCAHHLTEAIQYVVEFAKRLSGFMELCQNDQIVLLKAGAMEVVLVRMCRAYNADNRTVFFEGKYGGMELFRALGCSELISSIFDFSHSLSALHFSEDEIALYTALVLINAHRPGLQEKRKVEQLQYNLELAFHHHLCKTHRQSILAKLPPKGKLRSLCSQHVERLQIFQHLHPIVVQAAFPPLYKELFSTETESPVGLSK
How it was run: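 Activity is scored as increase in GAL4-UAS reporter mRNA over DMSO, detected by fluorescent RT-PCR and capillary electrophoresis in HepG2 cells transiently expressing a RORg-Gal4 chimera, 24 h after dosing.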

[14] = BSK_3C_TissueFactor: BioMAP Diversity Plus: 3C Assay for Tissue Factor Biomarker Activity (AID 2282997); conditions: BioMAP 3C HUVEC, tissue factor biomarker readout; actives raise or lower the signal
How it was run: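 Values derive from bidirectional curve fitting against DMSO of Tissue Factor ELISA signals, taken 24 h after dosing primary human umbilical vein endothelial cells.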

[15] = BSK_3C_uPAR: BioMAP Diversity Plus: 3C Assay for Urokinase-type plasminogen activator receptor (uPAR) Biomarker Activity (AID 2282998); conditions: BioMAP 3C HUVEC, uPAR biomarker ELISA; actives raise or lower the signal
How it was run: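 Primary human umbilical vein endothelial cells, 3C system; surface uPAR measured by ELISA 24 h after dosing. Cytotoxicity via SRB total protein in parallel cultures; bidirectional fit against DMSO.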

[16] = BSK_4H_Eotaxin3: BioMAP Diversity Plus: 4H Assay for Eotaxin 3 Biomarker Activity (AID 2283000); conditions: primary human endothelial cells (HUVEC); actives raise or lower the signal;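 note: CCL26 protein level quantified by ELISA in parallel with SRB cytotoxicity check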
How it was run: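 Endothelial primary cells (human umbilical vein) exposed to compound for 24 h. ELISA detection of Eotaxin-3.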

[17] = read-out: Intercellular Adhesion Molecule 1 (ICAM1), ICAM1 (gene 3383); assay: BSK_3C_ICAM1: BioMAP Diversity Plus: 3C Assay for Intercellular Adhesion Molecule 1 (ICAM1) Biomarker Activity (AID 2283003); conditions: primary human endothelial cells (HUVEC); actives raise or lower the signal
How it was run: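 HUVEC primary cells stimulated under 3C conditions; ICAM1 measured by ELISA 24 h after compound dosing. Curves fitted bidirectionally against the DMSO baseline. Overt cytotoxicity checked by SRB staining of parallel cultures.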

[18] = BSK_3C_Proliferation: Cell Proliferation Assessment in the BioMAP Diversity Plus: 3C Assay (AID 2283006); conditions: primary human endothelial cells (HUVEC)
How it was run: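 Subconfluent HUVEC (3C system) cultured with chemical; relative cell number read at 48 h by sulforhodamine B total-protein staining (0.1% SRB after 10% TCA fixation, 560 nm). Bidirectional fit relative to DMSO.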

**Q.** Which outcome [1] does the source give for `OC[C@@H](O)[C@H]1O[C@@H]2O[C@H](C(Cl)(Cl)Cl)O[C@@H]2[C@H]1O` here?
**A.** inactive

**Q.** And the outcome [2]?
**A.** inactive

**Q.** And the outcome [3]?
**A.** inactive

**Q.** What about the outcome [4] of the same compound?
**A.** inactive

**Q.** And the outcome [5]?
**A.** inactive

**Q.** And the outcome [6]?
**A.** inactive

**Q.** What about the outcome [7] of the same compound?
**A.** inactive

**Q.** And the outcome [8]?
**A.** inactive

**Q.** What about the outcome [9] of the same compound?
**A.** inactive

**Q.** What about the outcome [10] of the same compound?
**A.** inactive

**Q.** Which outcome [1] does the source give for `CC(C)[C@@H](Nc1ccc(C(F)(F)F)cc1Cl)C(=O)OC(C#N)c1cccc(Oc2ccccc2)c1` (some centres undefined) here?
**A.** inactive

**Q.** What about the outcome [2] of the same compound?
**A.** inactive

**Q.** And the AC50 [3]?
**A.** 17.1 µM (active)

**Q.** And the outcome [4]?
**A.** inactive

**Q.** What about the outcome [11] of the same compound?
**A.** inactive

**Q.** And the outcome [6]?
**A.** inactive

**Q.** What about the AC50 [7] of the same compound?
**A.** 5.11 µM (active)

**Q.** And the AC50 [8]?
**A.** 0.51 µM (active)

**Q.** What about the outcome [9] of the same compound?
**A.** inactive

**Q.** Which outcome [1] does the source give for `CN(C)CCN(C)C` here?
**A.** inactive

**Q.** And the outcome [2]?
**A.** inactive

**Q.** And the outcome [3]?
**A.** inactive

**Q.** What about the outcome [5] of the same compound?
**A.** inactive

**Q.** And the outcome [12]?
**A.** inactive

**Q.** And the outcome [8]?
**A.** inactive

**Q.** And the outcome [10]?
**A.** inactive

**Q.** Which outcome [1] does the source give for `Nc1ccc(Br)cc1` here?
**A.** inactive

**Q.** What about the outcome [2] of the same compound?
**A.** inactive

**Q.** What about the outcome [3] of the same compound?
**A.** inactive

**Q.** And the outcome [11]?
**A.** inactive

**Q.** And the outcome [5]?
**A.** inactive

**Q.** And the outcome [12]?
**A.** inactive

**Q.** What about the outcome [7] of the same compound?
**A.** inactive

**Q.** What about the outcome [8] of the same compound?
**A.** inactive

**Q.** And the outcome [13]?
**A.** inactive

**Q.** For `CCOP(=O)(OCC)SCCSCC`, which outcome [1] is on record?
**A.** inactive

**Q.** What about the outcome [3] of the same compound?
**A.** inactive

**Q.** And the outcome [4]?
**A.** inactive

**Q.** What about the outcome [11] of the same compound?
**A.** inactive

**Q.** And the outcome [14]?
**A.** inactive

**Q.** What about the outcome [15] of the same compound?
**A.** inactive

**Q.** What about the outcome [16] of the same compound?
**A.** inactive

**Q.** What about the outcome [17] of the same compound?
**A.** inactive

**Q.** And the outcome [18]?
**A.** inactive

**Q.** What about the outcome [7] of the same compound?
**A.** inactive

**Q.** What about the outcome [8] of the same compound?
**A.** inactive

**Q.** And the outcome [9]?
**A.** inactive

**Q.** And the outcome [10]?
**A.** inactive

**Q.** What about the outcome [13] of the same compound?
**A.** inactive

**Q.** Which outcome [1] does the source give for `O=S1OC[C@@H]2[C@H](CO1)[C@]1(Cl)C(Cl)=C(Cl)[C@@]2(Cl)C1(Cl)Cl` (some centres undefined) here?
**A.** inactive

**Q.** What about the outcome [2] of the same compound?
**A.** inactive

**Q.** What about the outcome [3] of the same compound?
**A.** inactive

**Q.** What about the outcome [11] of the same compound?
**A.** inactive

**Q.** And the outcome [9]?
**A.** inactive
